Results: PubChem BioAssay (Tox21)
Results filed as inconclusive are left out. The source made the active and inactive calls. Calls follow the shape of the dose curve; as a rule, active = well fitted curve in the direction sought with a large enough effect in the repeat runs; inconclusive = weak or mixed curves; inactive = no such curve, though single readings can be large; an effect the other way counts as inactive or inconclusive.

Assays:
[1] = qHTS RealTime-Glo MT Cell Viability Assay in HepG2 cells - 24 hour (AID 1224867); also: nearly all actives have a fitted effect of over 50% in size
Summary of the method: (§1)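 HepG2 cells (600/well) were dispensed with RealTime-Glo reagents, incubated 5 h at 37 °C, then treated with compounds in DMSO for up to 40 h. Nonlytic NanoLuc luminescence reflecting viable cells was read at each stated time point.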

[2] = qHTS RealTime-Glo MT Cell Viability Assay in HEK293 cells - 32 hour (AID 1224868); also: top concentration of the series differs between compounds; nearly all actives have a fitted effect of over 50% in size
Summary of the method: (§2)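 HEK293 cells seeded with NanoLuc/prosubstrate reagent, rested 5 h at 37 C, then dosed and kept at 37 C up to 40 h. Nonlytic real-time luminescence from viable cells read at 0, 8, 16, 24, 32 and 40 h.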

[3] = A CellTox Green Cytotoxicity Assay to monitor cytotoxicity in HEK293 cells - 0 hour (AID 1224869); also: nearly all actives have a fitted effect of over 50% in size
Summary of the method: (§3)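 Cells (HEK293, 600/well) and dye reagent are dispensed together. After 5 h at 37 C, 23 nL compound is pinned in. Plates stay at 37 C for 40 h with fluorescence read at 0h, 8h, 16h, 24h, 32h and 40h.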

[4] = qHTS RealTime-Glo MT Cell Viability Assay in HepG2 cells - 40 hour (AID 1224870); also: nearly all actives have a fitted effect of over 50% in size
Summary of the method: (§4)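 HepG2 cells (600/well) mixed with RealTime-Glo MT reagent, settled 5 h at 37 C/5% CO2 before compound addition. Nonlytic NanoLuc luminescence from viable-cell prosubstrate reduction read repeatedly during 40 h treatment at 37 C.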

[5] = A CellTox Green Cytotoxicity Assay to monitor cytotoxicity in HEK293 cells - 40 hour (AID 1224871); also: nearly all actives have a fitted effect of over 45% in size
Summary of the method: as §3

[6] = qHTS RealTime-Glo MT Cell Viability Assay in HepG2 cells - 8 hour (AID 1224873); also: nearly all actives have a fitted effect of over 55% in size
Summary of the method: as §4

[7] = qHTS RealTime-Glo MT Cell Viability Assay in HEK293 cells - 40 hour (AID 1224874); settings: RealTime-Glo luminescence; max response: hits give low values; also: nearly all actives have a fitted effect of over 50% in size
Summary of the method: (§5)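 Real-time viability in HEK293: signal arises when living cells convert a prosubstrate for NanoLuc in the medium, so luminescence tracks viable cell number. Compound (23 nL, DMSO) added 5 h post-seeding; kinetic reads at 0–40 h, 37 C.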

[8] = A CellTox Green Cytotoxicity Assay to monitor cytotoxicity in HEK293 cells - 24 hour (AID 1224875); also: series mostly up to about 77 µM; nearly all actives have a fitted effect of over 45% in size
Summary of the method: as §3

[9] = A CellTox Green Cytotoxicity Assay to monitor cytotoxicity in HepG2 cells - 16 hour (AID 1224876); also: nearly all actives have a fitted effect of over 45% in size
Summary of the method: (§6)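 Cells and non-lytic dye reagent are dispensed together (600 HepG2 cells/well) and incubated 5 h before DMSO compound transfer. Kinetic fluorescence is then recorded in the same wells during 40 h at 37 C.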

[10] = A CellTox Green Cytotoxicity Assay to monitor cytotoxicity in HepG2 cells - 24 hour (AID 1224878); also: nearly all actives have a fitted effect of over 45% in size
Summary of the method: as §6

[11] = A CellTox Green Cytotoxicity Assay to monitor cytotoxicity in HepG2 cells - 40 hour (AID 1224879); also: nearly all actives have a fitted effect of over 40% in size
Summary of the method: as §6

[12] = qHTS RealTime-Glo MT Cell Viability Assay in HEK293 cells - 0 hour (AID 1224880)
Summary of the method: as §5

[13] = A CellTox Green Cytotoxicity Assay to monitor cytotoxicity in HEK293 cells - 32 hour (AID 1224881); also: nearly all actives have a fitted effect of over 40% in size
Summary of the method: as §3

[14] = A CellTox Green Cytotoxicity Assay to monitor cytotoxicity in HepG2 cells - 0 hour (AID 1224882); also: nearly all actives have a fitted effect of over 35% in size
Summary of the method: as §6

[15] = A CellTox Green Cytotoxicity Assay to monitor cytotoxicity in HepG2 cells - 32 hour (AID 1224883); also: nearly all actives have a fitted effect of over 50% in size
Summary of the method: as §6

[16] = A CellTox Green Cytotoxicity Assay to monitor cytotoxicity in HEK293 cells - 8 hour (AID 1224884); also: nearly all actives have a fitted effect of over 35% in size
Summary of the method: as §3

[17] = qHTS RealTime-Glo MT Cell Viability Assay in HepG2 cells - 16 hour (AID 1224885); also: nearly all actives have a fitted effect of over 50% in size
Summary of the method: as §1

[18] = qHTS RealTime-Glo MT Cell Viability Assay in HEK293 cells - 24 hour (AID 1224886)
Summary of the method: as §2

[19] = qHTS RealTime-Glo MT Cell Viability Assay in HEK293 cells - 16 hour (AID 1224872)
Summary of the method: as §2

[20] = qHTS RealTime-Glo MT Cell Viability Assay in HepG2 cells - 32 hour (AID 1224877); also: nearly all actives have a fitted effect of over 55% in size
Summary of the method: as §1
% is scaled to controls: 0 for no effect and ±100 for the full control effect.

O=C(CN1CCNCC1)NC1CCCCC1
inactive: outcome [1] | Potency [2] | Potency [3] | outcome [4] | Potency [5] | outcome [6] | max response [7] 0.0212% | Potency [8] | Potency [9] | Potency [10] | Potency [11] | Potency [12] | Potency [13] | Potency [14] | Potency [15] | Potency [16] | outcome [17] | Potency [18]

OCC(O)CN1CCN(c2ccccc2)CC1 (stereo not drawn)
inactive: outcome [1] | Potency [2] | Potency [3] | outcome [4] | Potency [5] | Potency [19] | outcome [6] | Potency [8] | Potency [9] | outcome [20] | Potency [10] | Potency [11] | Potency [12] | Potency [13] | Potency [14] | Potency [15] | Potency [16] | outcome [17] | Potency [18]

CO[Si](CCCn1c(=O)n(CCC[Si](OC)(OC)OC)c(=O)n(CCC[Si](OC)(OC)OC)c1=O)(OC)OC
inactive: outcome [1] | Potency [2] | Potency [3] | outcome [4] | Potency [5] | outcome [6] | max response [7] 1.02% | Potency [9] | outcome [20] | Potency [10] | Potency [11] | Potency [12] | Potency [13] | Potency [14] | Potency [15] | Potency [16] | outcome [17] | Potency [18]

CCC(=O)Oc1ccc2c(c1)CC[C@@H]1[C@@H]2CC[C@@]2(C)[C@H]1C[C@@H](OC(=O)CC)[C@@H]2OC(=O)CC
inactive: outcome [1] | Potency [2] | Potency [3] | outcome [4] | Potency [5] | outcome [6] | max response [7] -0.818% | Potency [8] | outcome [20] | Potency [11] | Potency [12] | Potency [13] | Potency [15] | Potency [16] | outcome [17] | Potency [18]

OCCN1CCOCC1
inactive: outcome [1] | Potency [2] | Potency [3] | outcome [4] | Potency [5] | outcome [6] | max response [7] 2.9% | Potency [8] | Potency [9] | outcome [20] | Potency [10] | Potency [11] | Potency [12] | Potency [13] | Potency [14] | Potency [15] | Potency [16] | outcome [17] | Potency [18]

C#CCN[C@@H]1CCc2ccccc21
inactive: outcome [1] | Potency [2] | Potency [3] | outcome [4] | Potency [5] | outcome [6] | max response [7] -4.89% | Potency [8] | Potency [9] | outcome [20] | Potency [10] | Potency [11] | Potency [12] | Potency [13] | Potency [14] | Potency [15] | Potency [16] | outcome [17] | Potency [18]

CC(C)=CCC/C(C)=C/COC=O
inactive: outcome [1] | Potency [2] | Potency [3] | outcome [4] | Potency [5] | Potency [19] | outcome [6] | Potency [8] | Potency [9] | outcome [20] | Potency [10] | Potency [11] | Potency [12] | Potency [13] | Potency [14] | Potency [15] | Potency [16] | outcome [17] | Potency [18]

CC(C)NCC(O)c1ccc2ccccc2c1 (stereo not drawn)
inactive: outcome [1] | Potency [2] | Potency [3] | outcome [4] | Potency [5] | outcome [6] | Potency [8] | Potency [9] | outcome [20] | Potency [10] | Potency [11] | Potency [12] | Potency [13] | Potency [14] | Potency [15] | Potency [16] | outcome [17] | Potency [18]

CCC(C)C(=O)OCCc1ccccc1 (stereo not drawn)
inactive: outcome [1] | Potency [2] | Potency [3] | outcome [4] | Potency [19] | outcome [6] | max response [7] -0.807% | Potency [8] | Potency [9] | outcome [20] | Potency [10] | Potency [11] | Potency [12] | Potency [14] | Potency [15] | Potency [16] | outcome [17] | Potency [18]

C=CC(=O)CCCCC
inactive: outcome [1] | Potency [2] | Potency [3] | outcome [4] | Potency [5] | outcome [6] | max response [7] -1.98% | Potency [8] | Potency [9] | outcome [20] | Potency [10] | Potency [11] | Potency [12] | Potency [13] | Potency [14] | Potency [15] | Potency [16] | outcome [17] | Potency [18]

CCOc1ccccc1OCC1CNCCO1 (stereo not drawn)
inactive: outcome [1] | Potency [2] | Potency [3] | outcome [4] | Potency [5] | Potency [19] | outcome [6] | Potency [9] | outcome [20] | Potency [10] | Potency [11] | Potency [12] | Potency [13] | Potency [14] | Potency [15] | Potency [16] | outcome [17] | Potency [18]

CC1OCCC1=O (stereo not drawn)
inactive: outcome [1] | Potency [2] | Potency [3] | outcome [4] | Potency [5] | outcome [6] | max response [7] 3.12% | Potency [9] | outcome [20] | Potency [10] | Potency [11] | Potency [12] | Potency [13] | Potency [14] | Potency [15] | Potency [16] | outcome [17] | Potency [18]

CC(=O)O[Si](C)(OC(C)=O)OC(C)=O
inactive: outcome [1] | Potency [2] | Potency [3] | outcome [4] | Potency [5] | Potency [19] | outcome [6] | Potency [8] | Potency [9] | outcome [20] | Potency [10] | Potency [11] | Potency [12] | Potency [13] | Potency [14] | Potency [15] | Potency [16] | outcome [17] | Potency [18]
